# The campaign covered roughly 290,000 compounds. About 3,100 (1.1%) were called active. The list comes from a sample in which actives are over-represented; it also holds similar structures and randomly drawn compounds. A number with no mark means an inactive call. Rule as the data show it: active = inhibition above about 16% (passing the limit was not always enough); inactive = the rest.
# Molecular target: Neuropeptides B/W receptor type 1 (Homo sapiens) (UniProt P48145)
# Assay: blockers of human neuropeptide B/W receptor 1 – cell-based, fluorescence, single concentration, primary screen (AID 1861);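 also: cells stimulated with the agonist NPW; 0% = agonist with vehicle and 100% = vehicle without agonist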
# Conditions: GPR7-expressing cells, fluorescence antagonist assay; at 4.4 µM; hits give high values
# Sequence of Neuropeptides B/W receptor type 1 (Homo sapiens) (P48145 whole entry, looked up): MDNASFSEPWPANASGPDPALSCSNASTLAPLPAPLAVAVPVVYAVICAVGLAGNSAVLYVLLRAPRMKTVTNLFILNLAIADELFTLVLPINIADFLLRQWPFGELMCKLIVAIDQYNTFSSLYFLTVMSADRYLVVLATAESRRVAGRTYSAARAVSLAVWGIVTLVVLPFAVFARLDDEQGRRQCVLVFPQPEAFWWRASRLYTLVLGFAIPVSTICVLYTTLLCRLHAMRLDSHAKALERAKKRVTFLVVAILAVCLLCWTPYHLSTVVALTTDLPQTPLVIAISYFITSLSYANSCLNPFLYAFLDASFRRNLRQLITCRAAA
row,SMILES,inhibition
1,COc1ccc(C2Nc3ccccc3C(=O)N2Cc2ccccc2)cc1Cn1nnc2ccccc21 (centres undefined),28.4% (active)
2,COc1ccccc1C(=O)N/C(=C/c1ccco1)C(=O)Nc1ccc(C(=O)O)cc1,0.36%
3,C=CCn1c(CNS(=O)(=O)c2ccc(Br)cc2)nnc1SC,-2.9%
4,Cn1nccc1C(=O)N1CCCC(C(=O)c2ccc(Oc3ccccc3)cc2)C1 (centres undefined),-11.3%
5,CN(CC(=O)NCCc1ccccn1)S(=O)(=O)c1ccc(Cl)cc1,-4.58%
6,COc1ccc(C2Nc3ccccc3C(=O)N2c2ccc(F)cc2)cc1Cn1nnc2ccccc21 (centres undefined),-1.83%
7,CCNC(=O)c1cnn(-c2ccccc2)c1-c1ccccc1,-4.37%
8,CNS(=O)(=O)c1cccc(C(=O)NC2CCCc3ccccc32)c1 (centres undefined),-8.59%
9,COc1cc(-c2nn3c(-c4cccc(C)c4)nnc3s2)cc(OC)c1OC,12.2%
10,CCCCCc1ccc(-c2cn(Cc3ccc4ccccc4c3)nn2)cc1,2.3%
11,COc1ccc(C(=O)NC(=S)N2CCCCC2c2cccnc2)cc1OC (centres undefined),-2.66%
12,COc1ccc(S(=O)(=O)Nc2ccc(S(=O)(=O)N3CCCCC3)cc2)cc1OC,-7.42%
13,COc1cccc(/C=C(/CC(=O)Nc2ccc(N3CCOCC3)cc2)c2nc3ccccc3s2)c1,-6.54%
14,CC1(C)C(C=C(Cl)Cl)C1C(=O)NC(O)C(=O)c1ccccc1 (centres undefined),-5.98%
15,Cn1c2ccc(F)cc2c2nnc(NN)nc21,-11.3%
16,COc1cccc(CNC(=O)COc2cc(O)c3c(c2)OC(C)(C)CC3=O)c1,1.6%
17,Cc1cccc(-c2nnc(SCC(=O)O)n2Cc2ccccc2)c1,-5.33%
18,COc1ccccc1Oc1ccc(S(=O)(=O)Nc2cccnc2)cc1,27.5% (active)
19,Cc1ccccc1NC(=O)CCNS(=O)(=O)c1ccc2[nH]c(=O)oc2c1,-12.7%
20,COc1ccc(NS(=O)(=O)c2ccc(NC(=S)NC(=O)CC(C)C)cc2)cc1,24.2% (active)

row,SMILES,inhibition
1,O=c1cc(CSc2ccccn2)nc(N2CCN(c3ccccc3)CC2)[nH]1,-6.4%
2,CCNC(=S)N(CCN(CC)CC)Cc1cc2cc3c(cc2[nH]c1=O)OCCO3,-10.2%
3,O=C1CCCN2N=C(SCC(=O)Nc3ccc(Br)cc3)SC2=N1,4.5%
4,O=C(CSc1nnnn1-c1ccccc1)NCc1ccco1,-5.34%
5,Cc1ccccc1CN1C[C@@H]2C[C@@H](c3ccc4nsnc4c3)N3CCC[C@@]23C1=O,-4.53%
6,CC(C)OCCCNc1ncnc2c1[nH]c1ccc(F)cc12,26.6% (active)
7,Cc1ccc(NC(=S)N(CCN2CCCCC2)Cc2ccco2)cc1C,0.11%
8,CCc1ccc(OCC2c3cc(OC)c(OC)cc3CCN2C(C)=O)cc1 (centres undefined),45.6% (active)
9,CCOC(=O)c1sc(NC(=O)CSc2nnc(-c3ccco3)o2)c(C(=O)OCC)c1C,-9.68%
10,OC(CNCC1CCCO1)Cn1c2ccc(Br)cc2c2cc(Br)ccc21 (centres undefined),25.7% (active)
11,CCC1CCCCN1C(=S)Nc1ccc(S(=O)(=O)Nc2ncccn2)cc1 (centres undefined),-0.2%
12,CCOc1ccc(NC(=S)N2CCC(NC(=O)c3ccccc3)CC2)cc1,-6.68%
13,Cc1cc(Cl)ccc1OCCCC(=O)NCc1ccccn1,5.1%
14,CN(c1ccccc1)S(=O)(=O)c1ccc(C(=O)NCCc2ccccc2)cc1,23.9% (active)
15,Cc1ccc(CS(=O)(=O)c2ncc(Cl)c(C(=O)Nc3nnc(C)s3)n2)cc1,-20.2%
16,CCOC(=O)C1(Cc2ccccc2C(F)(F)F)CCN(C(=O)c2cc(C)n(C)n2)CC1,-2.9%
17,CSc1ccccc1NC(=O)CN(C)CC(=O)Nc1ccc(Cl)cc1[N+](=O)[O-],12.5%
18,CCC(C(=O)Nc1ccc(C(C)C)cc1)c1ccccc1 (centres undefined),55.6% (active)
19,COC(=O)Cc1ccc(NC(=S)NCc2ccc(Cl)cc2)cc1,-7.45%
20,Cn1c(Nc2ccccc2)cc(=O)n(C)c1=O,19.8%

row,SMILES,inhibition
1,O=C(COc1ccc([N+](=O)[O-])cc1)Nc1ccc(N2CCCC2)cc1,-6.84%
2,COc1ccc(-c2nnc3n2CCCCC3)cc1,1.65%
3,CN(C)CCNC(CC(=O)Nc1ccc(Cl)c(Cl)c1)C(=O)O (centres undefined),-6.94%
4,Clc1ccc(N/N=C/c2cccs2)nn1,-9.79%
5,NS(=O)(=O)c1cccc(NC(=O)CSc2nc3ccccc3n2-c2ccccc2)c1,0.27%
6,Cc1ccc(OCC(=O)NC(C)c2ccccc2)cc1C (centres undefined),5.96%
7,COc1ccc(C2CC(=O)Nc3cc(C)c(C)cc32)c(OC)c1OC (centres undefined),-2.76%
8,Cc1cccc(NC(=O)c2ccc3nsnc3c2)c1C,4.08%
9,Cc1ccc(N2CCN(c3ccc([N+](=O)[O-])cn3)CC2)c(C)c1,15.6%
10,O=C(O)c1ccc(S(=O)(=O)N2CCOCC2)o1,1.56%
11,COc1cc(NC(=O)CN2C(=O)NC(C)(c3ccc(OC(F)F)cc3)C2=O)cc(OC)c1OC (centres undefined),25.8% (active)
12,C=CCNC(=O)COC(=O)c1ccccc1C(=O)N(C)C1CCCCC1,23.4% (active)
13,Cc1cccc(N2CCN(C(=O)c3cc4c(=O)[nH]c5ccccc5c4n3C)CC2)c1C,-11.3%
14,CCSc1nsc(NC(=O)Nc2cccc(C(C)=O)c2)n1,37.1% (active)
15,CCOc1ccc(S(=O)(=O)Nc2ccc(OC)nc2)cc1,6.88%
16,COc1ccc(NC(=O)c2cc(-c3ccc(C)cc3)on2)cc1,-12.6%
17,CCN1/C(=C\c2ccc3ccccc3[n+]2CC)Sc2cc(C)ccc21,34.1% (active)
18,CN(c1ccccc1)S(=O)(=O)c1ccc(NC(=O)COc2ccccc2)cc1,1.02%
19,CSc1nc2ccc(S(=O)(=O)N3CCc4ccccc43)cc2s1,-0.77%

# Source: PubChem BioAssay AID1861 (The Scripps Research Institute Molecular Screening Center, 2009)
